Data: ChEMBL document CHEMBL1961873, “Compounds: GSK PKIS; Assays: Nanosyn kinase panel” (2012)

Columns and labels:
[1] = biological target: MAP/microtubule affinity-regulating kinase 3 (Homo sapiens) (UniProt P27448); conditions: at 1 µM;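 also: reported values are averaged percent inhibition of MARK3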
[2] = biological target: T1, MAP/microtubule affinity-regulating kinase 4 (Homo sapiens) (UniProt Q96L34); conditions: at 0.1 µM
T1 sequence (whole entry): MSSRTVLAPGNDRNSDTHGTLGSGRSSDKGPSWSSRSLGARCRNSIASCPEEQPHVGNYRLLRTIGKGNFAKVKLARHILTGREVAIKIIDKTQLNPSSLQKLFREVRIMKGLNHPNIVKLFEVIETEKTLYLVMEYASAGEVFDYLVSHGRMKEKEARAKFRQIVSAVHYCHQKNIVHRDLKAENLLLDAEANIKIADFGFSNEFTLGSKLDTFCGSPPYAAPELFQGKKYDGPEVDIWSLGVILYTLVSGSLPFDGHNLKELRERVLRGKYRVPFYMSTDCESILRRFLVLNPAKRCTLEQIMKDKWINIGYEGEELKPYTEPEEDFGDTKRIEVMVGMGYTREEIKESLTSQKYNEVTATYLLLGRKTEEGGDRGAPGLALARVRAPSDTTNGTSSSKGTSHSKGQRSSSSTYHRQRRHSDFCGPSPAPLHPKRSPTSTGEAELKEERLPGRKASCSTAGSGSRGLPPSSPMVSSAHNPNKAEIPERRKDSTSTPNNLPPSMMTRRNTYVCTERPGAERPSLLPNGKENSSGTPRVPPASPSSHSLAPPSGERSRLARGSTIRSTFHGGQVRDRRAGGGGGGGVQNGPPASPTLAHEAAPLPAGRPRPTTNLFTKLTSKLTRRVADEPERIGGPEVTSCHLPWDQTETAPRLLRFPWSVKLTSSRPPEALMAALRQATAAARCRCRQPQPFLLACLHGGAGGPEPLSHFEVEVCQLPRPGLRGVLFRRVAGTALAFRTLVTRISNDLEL

[3] = biological target: T1, MAP/microtubule affinity-regulating kinase 4 (Homo sapiens); conditions: at 1 µM
[4] = biological target: Maternal embryonic leucine zipper kinase (Homo sapiens) (UniProt Q14680); conditions: at 0.1 µM
[5] = biological target: Maternal embryonic leucine zipper kinase (Homo sapiens) (UniProt Q14680); conditions: at 1 µM
[6] = biological target: MAP kinase-interacting serine/threonine-protein kinase 1 (Homo sapiens) (UniProt Q9BUB5); conditions: at 0.1 µM
[7] = biological target: MAP kinase-interacting serine/threonine-protein kinase 1 (Homo sapiens) (UniProt Q9BUB5); conditions: at 1 µM
[8] = biological target: MAP kinase-interacting serine/threonine-protein kinase 2 (Homo sapiens) (UniProt Q9HBH9); conditions: at 0.1 µM
[9] = biological target: MAP kinase-interacting serine/threonine-protein kinase 2 (Homo sapiens) (UniProt Q9HBH9); conditions: at 1 µM
[10] = biological target: Serine/threonine-protein kinase MARK2 (Homo sapiens) (UniProt Q7KZI7); conditions: at 0.1 µM;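 also: mean percent inhibition of PAR-1Balpha kinase activity, reported from the GSK PKIS screen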
Chain of Serine/threonine-protein kinase MARK2 (Homo sapiens) (Q7KZI7 whole entry): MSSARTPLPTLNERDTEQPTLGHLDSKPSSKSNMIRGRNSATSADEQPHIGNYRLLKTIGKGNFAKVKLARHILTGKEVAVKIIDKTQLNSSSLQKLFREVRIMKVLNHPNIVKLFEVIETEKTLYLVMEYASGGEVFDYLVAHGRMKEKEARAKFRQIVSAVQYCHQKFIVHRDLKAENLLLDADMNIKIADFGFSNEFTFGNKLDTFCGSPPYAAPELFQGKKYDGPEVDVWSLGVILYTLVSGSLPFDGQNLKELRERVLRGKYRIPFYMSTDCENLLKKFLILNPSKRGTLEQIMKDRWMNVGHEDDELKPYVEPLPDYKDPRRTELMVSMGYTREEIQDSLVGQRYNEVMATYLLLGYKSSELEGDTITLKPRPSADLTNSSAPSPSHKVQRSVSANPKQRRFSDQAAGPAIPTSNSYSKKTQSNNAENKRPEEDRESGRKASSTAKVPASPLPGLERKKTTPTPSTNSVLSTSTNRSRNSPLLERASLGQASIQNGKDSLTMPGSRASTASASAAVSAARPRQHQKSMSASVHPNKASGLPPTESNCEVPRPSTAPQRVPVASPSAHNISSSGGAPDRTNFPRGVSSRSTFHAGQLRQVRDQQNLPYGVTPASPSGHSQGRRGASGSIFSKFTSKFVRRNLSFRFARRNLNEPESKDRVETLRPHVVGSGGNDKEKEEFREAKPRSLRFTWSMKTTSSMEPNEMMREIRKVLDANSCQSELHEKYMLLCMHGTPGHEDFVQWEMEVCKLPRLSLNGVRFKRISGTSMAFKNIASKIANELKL

Chain of MAP kinase-interacting serine/threonine-protein kinase 2 (Homo sapiens) (Q9HBH9 whole entry, looked up): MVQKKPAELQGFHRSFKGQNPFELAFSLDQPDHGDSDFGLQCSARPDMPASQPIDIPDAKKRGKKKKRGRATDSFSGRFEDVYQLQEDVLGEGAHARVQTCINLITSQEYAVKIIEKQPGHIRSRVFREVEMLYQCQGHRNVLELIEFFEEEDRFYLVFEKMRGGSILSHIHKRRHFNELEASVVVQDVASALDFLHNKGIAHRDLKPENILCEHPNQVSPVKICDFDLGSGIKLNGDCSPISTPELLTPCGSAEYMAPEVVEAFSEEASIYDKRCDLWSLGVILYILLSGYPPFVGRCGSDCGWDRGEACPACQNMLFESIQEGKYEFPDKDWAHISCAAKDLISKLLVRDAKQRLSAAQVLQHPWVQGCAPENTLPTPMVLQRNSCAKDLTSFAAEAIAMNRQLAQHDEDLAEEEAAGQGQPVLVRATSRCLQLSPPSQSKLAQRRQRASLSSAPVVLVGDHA
Chain of MAP kinase-interacting serine/threonine-protein kinase 1 (Homo sapiens) (Q9BUB5 whole entry, looked up): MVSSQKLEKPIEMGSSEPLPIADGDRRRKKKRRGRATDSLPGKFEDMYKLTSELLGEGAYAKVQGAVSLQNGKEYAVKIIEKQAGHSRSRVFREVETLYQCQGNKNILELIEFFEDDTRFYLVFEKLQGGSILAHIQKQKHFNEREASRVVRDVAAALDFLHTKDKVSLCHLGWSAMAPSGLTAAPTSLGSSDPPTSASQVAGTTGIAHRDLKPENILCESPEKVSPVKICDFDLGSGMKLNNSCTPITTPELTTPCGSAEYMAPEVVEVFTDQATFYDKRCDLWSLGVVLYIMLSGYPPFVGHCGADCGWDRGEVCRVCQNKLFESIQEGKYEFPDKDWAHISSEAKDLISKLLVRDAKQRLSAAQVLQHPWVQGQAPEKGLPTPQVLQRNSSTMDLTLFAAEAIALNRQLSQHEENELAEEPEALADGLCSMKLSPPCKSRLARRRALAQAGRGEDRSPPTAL
Chain of Maternal embryonic leucine zipper kinase (Homo sapiens) (Q14680 whole entry, looked up): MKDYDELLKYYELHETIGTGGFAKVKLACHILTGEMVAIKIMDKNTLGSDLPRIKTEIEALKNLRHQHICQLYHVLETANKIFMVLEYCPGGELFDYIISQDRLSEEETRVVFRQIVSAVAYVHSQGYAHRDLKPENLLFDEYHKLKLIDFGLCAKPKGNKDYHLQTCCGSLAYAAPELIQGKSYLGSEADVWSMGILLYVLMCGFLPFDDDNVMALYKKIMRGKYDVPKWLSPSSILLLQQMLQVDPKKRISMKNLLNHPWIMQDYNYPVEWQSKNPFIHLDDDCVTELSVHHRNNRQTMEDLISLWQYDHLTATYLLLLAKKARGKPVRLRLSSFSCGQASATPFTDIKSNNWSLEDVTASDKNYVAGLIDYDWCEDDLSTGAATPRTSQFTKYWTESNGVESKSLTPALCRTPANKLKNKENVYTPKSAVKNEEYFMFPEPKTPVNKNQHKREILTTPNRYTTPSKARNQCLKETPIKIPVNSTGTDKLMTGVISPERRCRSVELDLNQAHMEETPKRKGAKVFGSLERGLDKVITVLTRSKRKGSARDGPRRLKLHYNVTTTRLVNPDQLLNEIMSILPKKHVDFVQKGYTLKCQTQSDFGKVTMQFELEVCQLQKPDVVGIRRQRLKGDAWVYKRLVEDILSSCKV
Chain of MAP/microtubule affinity-regulating kinase 3 (Homo sapiens) (P27448 whole entry, looked up): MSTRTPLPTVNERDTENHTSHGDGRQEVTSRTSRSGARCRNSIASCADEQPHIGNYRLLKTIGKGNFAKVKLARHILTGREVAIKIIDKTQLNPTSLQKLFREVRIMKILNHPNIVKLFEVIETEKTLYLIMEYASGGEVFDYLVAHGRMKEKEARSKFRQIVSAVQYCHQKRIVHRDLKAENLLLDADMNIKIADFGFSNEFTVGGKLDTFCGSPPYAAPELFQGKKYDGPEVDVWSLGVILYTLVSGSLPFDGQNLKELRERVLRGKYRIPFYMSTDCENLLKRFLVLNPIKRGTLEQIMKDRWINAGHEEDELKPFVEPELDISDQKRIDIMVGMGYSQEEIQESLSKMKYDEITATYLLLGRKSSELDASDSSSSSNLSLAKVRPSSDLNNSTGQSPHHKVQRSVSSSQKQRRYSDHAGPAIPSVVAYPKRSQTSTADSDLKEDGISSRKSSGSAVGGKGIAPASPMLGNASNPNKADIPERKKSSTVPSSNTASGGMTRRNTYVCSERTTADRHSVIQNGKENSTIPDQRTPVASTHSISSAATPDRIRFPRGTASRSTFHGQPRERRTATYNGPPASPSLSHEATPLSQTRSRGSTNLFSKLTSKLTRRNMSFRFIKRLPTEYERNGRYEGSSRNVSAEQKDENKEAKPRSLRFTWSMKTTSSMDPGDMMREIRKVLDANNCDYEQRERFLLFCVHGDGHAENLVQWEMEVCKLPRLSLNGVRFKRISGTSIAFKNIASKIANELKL

Row | SMILES | inhibition [1] | inhibition [2] | inhibition [3] | inhibition [4] | inhibition [5] | inhibition [6] | inhibition [7] | inhibition [8] | inhibition [9] | inhibition [10]
1 | COc1cccc(-n2ncc3c(N/N=C/c4ccc(C)cc4)ncnc32)c1 | 6.9% | 2.42% | 5.11% | 5.47% | 12.6% | 4.37% | 9.69% | 3.79% | 11.2% | 2.05%
2 | NS(=O)(=O)c1cccc(Nc2cc(-c3ccc(F)cc3)n[nH]2)c1 | 19% | 3.62% | 20.2% | 0.82% | 4.1% | 2.78% | 10.7% | 3.32% | 13% | 1.43%
3 | ON=C1CCc2cc(-c3nc(C4CCNCC4)[nH]c3-c3ccncc3)ccc21 | 3.01% | 0.47% | 1.99% | -0.02% | 1.75% | 0.86% | 3.6% | 0.66% | 0.78% | -1.2%
4 | Nc1ccc(C#Cc2cncnc2Nc2ccc(OCc3cccc(F)c3)c(Cl)c2)cc1 | 2.52% | 2.36% | 1.95% | 2.97% | 1.48% | 2.04% | 10.7% | 0.63% | 7.26% | -0.22%
5 | Cc1cc(Cl)cc2c1NC(=O)C2=NNc1ccc(S(N)(=O)=O)cc1 | 1.21% | -0.63% | -0.34% | 0.8% | 0.86% | 1.47% | 6.58% | 1.41% | 4.45% | 0.48%
6 | Oc1cccc(-c2nc(-c3ccccc3)[nH]c2-c2ccncc2)c1 | 6.43% | 1.16% | 2.71% | 4.46% | 5.5% | 5.55% | 25.6% | 1.57% | 14.8% | -0.88%
7 | OCc1ccc(-c2nc(-c3ccccn3)c(-c3ccc4c(c3)OCO4)[nH]2)cc1 | 4.42% | 1.75% | 2.19% | 6.02% | 4.4% | 2.65% | 2.54% | 0.41% | 0.09% | 1.8%
8 | NC(=O)c1cccc(Nc2nccc(Nc3cccc(F)c3)n2)c1 | 2.35% | 0.72% | 3.28% | -2.04% | 2.88% | 1.05% | 3.91% | 0.26% | 8.7% | -1.24%
9 | COc1cc2ncnc(Nc3ccc4c(cnn4Cc4ccccc4)c3)c2cc1OC | 2.6% | 1.05% | 3.55% | 3.54% | 8.01% | 2.44% | 18% | 0.99% | 17.1% | -0.07%
10 | COc1cccc(-n2nc(C)c3c(N/N=C(\C)c4ccncc4)ncnc32)c1 | 0.26% | -0.19% | -0.43% | -0.32% | 1.96% | 0.47% | 1.1% | -0.51% | 0.76% | -0.2%
11 | COc1cc(Nc2nccc(-c3cnn4ncccc34)n2)cc(OC)c1 | 34.1% | 3.44% | 22.1% | 7.1% | 43.9% | 1.97% | 10.2% | 3.13% | 17.2% | 2.81%
12 | CCS(=O)(=O)c1ccc(OC)c(Nc2nccc(N(C)c3ccc4c(C)n[nH]c4c3)n2)c1 | 3.79% | 2.78% | 3.51% | 3.25% | 6.92% | 3.05% | 3.58% | 0.35% | 3.48% | 0.55%
13 | NC(=O)c1sc(-n2cnc3ccccc32)cc1OCc1ccccc1Br | 5.83% | 1.43% | 5.23% | 4.71% | 10.1% | 2.14% | 11.7% | 0.25% | 4.3% | 1.95%
14 | CN1CCN(C(=O)c2ccc(NC(=O)Nc3ccc(N(C)c4ccnc(Nc5ccc(CS(C)(=O)=O)cc5)n4)cc3)cc2)CC1 | 20.3% | 2.48% | 17.1% | 0.8% | 13.2% | 2.8% | 13.1% | 5.75% | 33.8% | 0.98%
15 | COc1ccc2ncnc(Nc3ccc(OCc4ccccc4)cc3)c2c1 | 3.15% | 0.07% | -0.37% | -0.28% | 2.03% | 2.24% | 7.43% | 1.39% | 11.3% | 0.5%
16 | O=C1Nc2ccccc2/C1=C/Nc1ccc2[nH]c(=O)[nH]c2c1 | 27.5% | 4.86% | 27.1% | 5.79% | 41.4% | 5.46% | 14% | 2.62% | 10.9% | 3.32%
17 | Cc1ccc(C(=O)NC2CC2)cc1-c1ccc2[nH]ncc2c1 | 5.49% | 1.68% | 3.83% | -4.14% | -5.86% | -1.37% | -1.19% | 0.44% | 1.35% | 2.15%
